# Only some compounds are listed: those with a hit (about 19% of all), similar ones and a draw of the others.
# HT1080 IDH1KD tx: HT-1080 IDH1 knockdown cell toxicity (counter line) | AID 686971 | actives 2% (n = 360,000) | HT-1080 IDH1 knockdown viability, ATP luminescence, 48 h | Potency, µM (top dose mostly 46.1 µM), for inactives: top-dose activity, negative = toxicity, hits mostly cytotoxic;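 note: 0% = DMSO wells and -100% = cell-free medium wells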
#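 % activity derives from luminescence (CellTiter-Glo), normalised to DMSO and no-cell wells. HT-1080-IDH1KD cells, 750/well, had 48 h compound exposure at 37 °C.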
# KB-V1 cytotox: kills drug-selected multidrug resistant KB-V1 cells | actives 3.4% (n = 400,000) | Potency, µM (series often up to 46.1 µM), most hits filed as cytotoxic | KB-V1 MDR cells viability, CellTiter-Glo, 72 h; note: nearly all actives have a fitted effect of over 60% in size
#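 In this primary screen, KB-V1 cells overexpressing P-gp are incubated with library compounds (lowest to highest concentration) for 72 h at 37 degrees C before a luminescent ATP viability read.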
# TDP1 cell CPT: DT40-hTDP1 cell growth loss with CPT; actives 12% (n = 420,000); Potency, µM (series often up to 46.2 µM), for inactives: at the highest dose activity change, negative = growth inhibition, hits mostly inhibitors; chicken DT40 Tdp1-/-;hTDP1 cells + 20 nM CPT, ATP luminescence, 48 h; AID 686979; note: nearly all actives have a fitted effect of over 55% in size
#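 Chicken DT40 Tdp1-/- cells stably complemented with human TDP1 were seeded at 400 cells/well in medium containing 20 nM camptothecin, exposed to pin-transferred compounds, and grown at 37 °C for at least 48 hr. Viability was read as ATP luminescence.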
# HT1080-NT tox: kills 2HG-producing HT-1080-NT fibrosarcoma cells. Potency, µM (titrated, usually from 46.1 µM), for inactives: at the highest dose activity, negative = less viability, hits mostly cytotoxic. actives 1.6% (n = 360,000). HT-1080-NT fibrosarcoma viability, CellTiter-Glo ATP luminescence, 48 h;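 note: NT is the 2HG producing partner of a matched IDH1 knockdown line; 0% = DMSO-treated cells and -100% = media-only wells without cells; nearly all actives have a fitted effect of over 55% in size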
#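 HT-1080-NT; 750 cells/well; 5% FBS RPMI; 48 h compound, 37 degrees C; CellTiter-Glo luminescence; curve fitting and curve-class assignment.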
# TDP1 cell noCPT: qHTS for Inhibitors of human tyrosyl-DNA phosphodiesterase 1 (TDP1): qHTS in cells in absence of CPT; DT40 Tdp1-/- hTDP1 cells, no CPT, ATP luminescence, 48 h; Potency, µM (titrated, usually from 46.2 µM), for inactives: at the highest dose activity change, negative = growth inhibition, usual class: inhibitors; actives 15% (n = 420,000); AID 686978, 2013; note: nearly all actives have a fitted effect of over 55% in size
#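 Compound effects on proliferation are scored in DT40 Tdp1-/-;hTDP1 cells in the absence of CPT. ATP levels (CellTiter-Glo luminescence) are recorded after a ≥48 hr, 37 °C incubation.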
# KB-3-1 cytotox: kills parental KB-3-1 adenocarcinoma cells | AID 1347075 | actives 1.4% (n = 400,000) | Potency, µM (doses to about 46.1 µM), most hits filed as cytotoxic | KB-3-1 viability, CellTiter-Glo ATP luminescence, 72 h; note: nearly all actives have a fitted effect of over 60% in size
#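 KB-3-1 parental drug-naive adenocarcinoma cells in DMEM/10% FBS, incubated 72 h at 37 C with pin-transferred compounds across a concentration series. Viability by CellTiter-Glo luminescence; concentration-response curves fitted after normalization.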
# * = called active by the depositor; i = inactive; ? = inconclusive; · = not tested or not shown; [ ] = dose if it differs, or a comment. Calls come from the whole dose curve; as a rule, active = well fitted curve in the direction sought with a large enough effect; inconclusive = small, poorly fitted or top-dose-only effect, or another doubt; inactive = no such curve, though single readings can be large; an effect the other way counts as inactive or inconclusive. Unless noted, % is set by controls: 0 for no effect and ±100 for the full control effect; potency is the fitted concentration of half-maximal effect.
SMILES,HT1080 IDH1KD tx,KB-V1 cytotox,TDP1 cell CPT,HT1080-NT tox,TDP1 cell noCPT,KB-3-1 cytotox
O=C(N[C@@H]1C/C=C\C[C@@H](CC(=O)N(CCO)Cc2ccccc2)C(=O)N[C@@H](c2ccccc2)COC1=O)OCC1c2ccccc2-c2ccccc21,-1%,i,7.3µM*,-8%,6.5µM*,i
COc1ccc(-c2cc(=O)oc3cc(OC(=O)C4CCCCC4)ccc23)cc1,-1%,?,?,-19%,18µM*,i
COc1ccc([C@@H]2C[C@H]3[C@@H](CN2S(=O)(=O)c2ccccc2)C(=O)C[C@@H](c2ccccc2F)N3S(=O)(=O)c2ccc(C)cc2)cc1,0%,i,-27%,-6%,?,i
Cn1c(C(=O)N2CCCc3ccccc32)cc2sccc21,-13%,15µM*,-14%,12%,-21%,?
COC(=O)c1cnc(Oc2ccc(NC(=O)NC(=O)c3c(OC)cccc3OC)cc2)cc1C(F)(F)F,1.3µM*,2.3µM*,1.2µM*,?,1.3µM*,?
O=C(NCCCN1CCN(c2cccc(Cl)c2)CC1)C1CCC(=O)N1Cc1ccccc1Cl (centres undefined),?,?,16µM*,-26%,?,?
CC(=O)/C=C/c1ccc2c(c1)S(=O)(=O)N(C1CCCC1)[C@H]2CC(C)=O,·,18µM*,16µM*,·,7.1µM*,?
Cc1ccc(Nc2nc3ccccc3n3cnnc23)c(Cl)c1,10%,i,-23%,28%,-30%,i
Cc1ccc(NCC(=O)N/N=C\c2ccc([N+](=O)[O-])o2)cc1,1%[9.24 µM],?,13µM*,?,18µM*,i
CC1CCCN(c2nc3c(c(=O)n(C)c(=O)n3C)n2CCSc2nc3ccccc3o2)C1 (centres undefined),0%,2.6µM*,23µM*,-1%,21µM*,i
Cc1cc(Br)cn2c(CC(C)(C)C)c(C3CCCCC3)nc12,14%,i,?,15%,?,i
CCc1nnc(NC(=O)c2cc(=O)c3cc(C)ccc3o2)s1,·,i,-14%,·,-20%,?
COc1ccc(C(=O)N2CCN(c3ccc(C)cc3C)CC2)cc1OC,-5%,i,21µM*,-3%,26µM*,i
COc1ccc(CNC(=O)C2CCN(c3cc(C(=O)Nc4cccc(OC)c4)ccn3)CC2)cc1,-1%,i,?,-3%,?,i
O=C1CC(c2cccc(Cl)c2Cl)c2cc3c(cc2N1)OCCO3 (centres undefined),·,i,?,·,21µM*,?
O=c1c2ccccc2sn1-c1ccc(Cl)c(S(=O)(=O)N2CCOCC2)c1,·,?,1.4µM*,·,3.2µM*,i
O=S(=O)(c1ccccc1)N1CCC(O)(CSc2ccccc2)CC1,-24%,i,-5%,23µM*,-18%,i
CCOc1cccc2sc(N(CCN(CC)CC)C(=O)c3ccco3)nc12,·,i,?,·,?,i
CC1=C(C(=O)OC2CCCC2)C(c2ccc(Cl)cc2)CC(=O)N1 (centres undefined),·,i,?,·,?,i
CCOC(=O)c1cc(NC(=O)C2C3C=CC(O3)C2C(=O)O)cc(C(=O)OCC)c1 (centres undefined),13%,i,-14%,14%,-18%,i
COC(=O)c1cc(C(=O)c2ccc(C(C)(C)C)cc2)c[nH]1,-26%,?,?,-27%,12µM*,?
O=C(CSc1nc2c(c(C(F)(F)F)n1)CCc1ccccc1-2)NCc1ccco1,15%,i,16µM*,3%,26µM*,i
Cc1cc(C)c(NC(=O)CCn2c(=O)c3cccn3c3cccnc32)c(C)c1,·,·,?,·,-26%,·
COc1ccc(NC(=O)c2cnc3sc(N4CCOCC4)nn3c2=O)c(OC)c1,·,?,-15%,·,3%,i
CCc1ccc(OCC(=O)N/N=C(\C)c2ccc(OC(F)F)cc2)cc1,-1%,i,2%,21%,-27%,i
SMILES,HT1080 IDH1KD tx,KB-V1 cytotox,TDP1 cell CPT,HT1080-NT tox,TDP1 cell noCPT,KB-3-1 cytotox
CC(OCCN1CCCC1)(c1ccc(F)cc1)c1ccc(F)cc1,-27%,i,?,-26%,?,i
COc1ccc(C)cc1N(C(=O)c1ccccc1F)c1nc2ccccc2s1,-15%,i,?,-2%,18µM*,i
Cc1ccccc1NC(=O)CSc1c(C(C)C)cnc2c1c(=O)n(C)c(=O)n2C,·,·,-52%,·,?,·
Cc1cc(Br)c(OCc2ccc(C(=O)N/N=C/c3ccc[nH]3)cc2)c(Br)c1,1µM*,?,?,0.82µM*,?,2.6µM*
CCNC(=O)NC(=O)C(C)Oc1ccc(Br)cc1Br (centres undefined),0%,?,-3%,-19%,-4%,i
Cc1ccc(C(=O)OCC(=O)c2c[nH]c3ccccc23)cc1S(=O)(=O)N1CCCCC1,-1%,?,23µM*,-20%,18µM*,i
NC(=O)C1CCN(C(=O)N2c3ccccc3Sc3ccccc32)CC1,14%,i,-12%,-21%,-28%,i
OC(c1ccccc1)c1ncc(-c2cccc(C(F)(F)F)c2)[nH]1 (centres undefined),-5%,i,?,11%,?,i
COc1cc(OC)c(NS(=O)(=O)c2c(C(=O)N3CCCCC3)c(C)n(C)c2C)cc1Cl,-1%,i,1%,1%,1%,i
O=C(NC1CCN(Cc2ccccc2)CC1)c1ccc(CS(=O)c2ccccc2Cl)o1 (centres undefined),-1%,i,?,-5%,?,i
Cc1nn(S(=O)(=O)c2ccc(Cl)cc2)c(C)c1Sc1ccc([N+](=O)[O-])cc1,11%,?,16µM*,15%,16µM*,i
O=C(CCS(=O)(=O)c1cc2c3c(c1)CCN3C(=O)CC2)Nc1cccc(Br)c1,·,i,-24%,·,?,i
CCOC(=O)C(C)Sc1ccc2nnc(-c3ccc(OCC)cc3)n2n1 (centres undefined),·,?,10µM*,·,-89%,?
O=C(Nc1ccc(F)c(F)c1)c1ccc(-n2cncn2)c([N+](=O)[O-])c1,-6%,i,8.2µM*,-5%,?,i
COC(=O)Cn1c(O)c(N=NC(=O)CNC(=O)COc2cccc(C)c2)c2ccccc21,0%,i,-18%,1%,?,i

# Source: PubChem (National Center for Advancing Translational Sciences (NCATS))
